Laboratory results: the supplement of paper PMC12067093, “Discovery and optimisation of a covalent ligand for TRIM25 and its application to targeted protein ubiquitination” (Chemical Science, 2025)
Of roughly 21,000 targets only a part is listed; those with the largest changes were picked by preference.

These targets were tested with Cc1cc(ccc1-c1ccccc1)C(=O)N1CCCN(CC1)C(=O)CCl [compound 10] (assay: probe-labelled cysteine peptide fold change vs DMSO (competition) (log2 fold change); higher = less target engagement (more negative = stronger competition)). Details: 50 µM; THP-1; incubation time: 4 h.
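Note: competitive profiling in live THP-1 cells: cysteine peptides tagged with an iodoacetamide desthiobiotin (IA-DTB) probe, intensity after compound treatment relative to DMSO-treated cells.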

| Target | probe-labelled cysteine peptide fold change |
| --- | --- |
| HDAC8_Q9BY41_153_KDEASGFCYLNDAVLGILR (UniProt Q9BY41) | 0.0564 |
| HEATR3_Q7Z4Q2_57_ECACAGLAR (UniProt Q7Z4Q2) | -4.94 |
| HERC2_O95714_1037_ISSCLDFEQHSR (UniProt O95714) | 0.321 |
| HDAC10_Q969S8_23_LLWDDPECEIERPER (UniProt Q969S8) | -0.208 |
| HINT1_P49773_38_CLAFHDISPQAPTHFLVIPK (UniProt P49773) | 0.0613 |
| HERC2_O95714_1201_ERDDHEELAWPGIMESFFTGQNCR (UniProt O95714) | -0.244 |
| GSPT1_P15170_464_TAGTICLETFK (UniProt P15170) | 0.0941 |
| HDAC10_Q969S8_508_LLCVALGQLDRPPDLAHDGR (UniProt Q969S8) | 0.0528 |
| FGR_P09769_415_LIKDDEYNPCQGSK (UniProt P09769) | -0.205 |
| GFPT1_Q06210_264_VDSTTCLFPVEEK (UniProt Q06210) | 0.203 |
| HDHD5_Q9BXW7_392_DLCFSPGLMEASHVVNDVNEAVQLVFRK (UniProt Q9BXW7) | -1.22 |
| HBS1L_Q9Y450_84_LYSCLDHMR (UniProt Q9Y450) | -0.0662 |
| GATM_P50440_50_NSCAADDK (UniProt P50440) | -1.27 |
| GABPA_Q06546_69_LQCSLDAHEICLQDIQLDPER (UniProt Q06546) | -0.0571 |
| GTPBP3_Q969Y2_188_QLDGELGHLCR (UniProt Q969Y2) | -0.00935 |
| GOLGA2_Q08379_984_ERPGLGSNPCIPFFYR (UniProt Q08379) | -0.0471 |
| GEMIN5_Q8TEQ6_82_VSGFTFSHHPGQYNLCATSSDDGTVK (UniProt Q8TEQ6) | 0.148 |
| HDAC4_P56524_777_LAVGCVVELVFK (UniProt P56524) | 0.082 |
| GPD1L_Q8N335_216_NIVAVGAGFCDGLR (UniProt Q8N335) | 0.115 |
| GFI1_Q99684_155_GAGLGLFCEPAPEPGHPAALYGPK (UniProt Q99684) | 1.62 |
| FYCO1_Q9BQS8_293_LTCLVAELQK (UniProt Q9BQS8) | 0.224 |
| HCK_P08631_241_LSVPCMSSK (UniProt P08631) | 0.102 |
| HK3_P52790_840_AAQLCGAGVAAVVEK (UniProt P52790) | -0.0558 |
| HELZ_P42694_101_AVLCCMQLK (UniProt P42694) | -1.11 |
| GSTP1_P09211_102_DQQEAALVDMVNDGVEDLRCK (UniProt P09211) | 1.08 |
| GIT1_Q9Y2X7_576_KGVSASAVPFTPSSPLLSCSQEGSR (UniProt Q9Y2X7) | -0.788 |
| GFM2_Q969S9_248_LLWNCNSNDGK (UniProt Q969S9) | -0.937 |
| HDAC6_Q9UBN7_539_PATEAELLTCHSAEYVGHLR (UniProt Q9UBN7) | 0.302 |
